In PubChem BioAssay (NCI) one finds growth inhibition data, which are given here for eight compounds.

A short description of this assay: NCI Yeast Anticancer Drug Screen. Data for the rad14 strain (AID 159).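 Also: 0% = growth of vehicle-treated control cultures.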 Conditions: S. cerevisiae rad14 strain growth inhibition, active compounds read high. On the procedure: Growth inhibition of yeast strains with defined genetic alterations is measured as a screen for potential anti-cancer activity. Selected strains with alterations in DNA damage repair or cell cycle control were exposed to compounds and growth inhibition was measured relative to vehicle treated controls. The strain used in this assay is rad14

Compounds without any hit were thinned out: in the full panel of roughly 79,000, 15% have a hit. Unmarked numbers belong to inactive results. The source made the active and inactive calls. Rule as the data show it: active = growth inhibition above about 70%; inactive = the rest.

Turning to `CCOC(=O)/C(=C/c1cccc(Cl)c1)N(CC)CC`, the growth inhibition is -12% (at 1.2 µM); 10% (at 3.7 µM); 12% (at 11.0 µM); 46% (at 33.0 µM); 93% (active) (at 100.0 µM).
`Oc1c2c(c(O)c3ccccc13)C1(N=N2)c2ccccc2Oc2ccccc21`: the growth inhibition by setting is: (at 1.2 µM) 17%; (at 3.7 µM) 44%; (at 11.0 µM) 98% (active); (at 33.0 µM) 96% (active); (at 100.0 µM) 92% (active).
Turning to `CNC(=O)OCc1c(COC(=O)NC)c(C)n(-c2ccc(Br)cc2)c1C`, the growth inhibition by setting is: (at 1.2 µM) -23%; (at 3.7 µM) -16%; (at 11.0 µM) -7%; (at 33.0 µM) 73% (active); (at 100.0 µM) 98% (active).
Take `Cc1nc2sc3c(c2c(=O)o1)CCCC3`: the growth inhibition was 0% (at 1.2 µM); -4% (at 3.7 µM); 2% (at 11.0 µM); 13% (at 33.0 µM); 10% (at 100.0 µM).
The matching figures for `NC(CS)C(=O)NCCNc1ccc(NCCNC(=O)C(N)CS)c2c1C(=O)c1c(O)ccc(O)c1C2=O` (stereo not given): -55%, -47%, -43%, 81% (active) and 57%.
For `COC(=N)c1ccc(O)c(C)c1`, the growth inhibition reads like this: (at 1.2 µM) -3%; (at 3.7 µM) 0%; (at 11.0 µM) -2%; (at 33.0 µM) -4%; (at 100.0 µM) -1%.
With `Cc1cc(C)c(S(=O)(=O)c2ccc(Cl)cc2)c(C)c1`, the growth inhibition was -5% (at 1.2 µM); -8% (at 3.7 µM); -10% (at 11.0 µM); -8% (at 33.0 µM); 20% (at 100.0 µM).
Consider `ClCCCOc1c(Cl)cc(Cl)cc1Cl`, for which the growth inhibition reads like this: (at 1.2 µM) -4%; (at 3.7 µM) 2%; (at 11.0 µM) 5%; (at 33.0 µM) 1%; (at 100.0 µM) 13%.
